Values joined by “and” are separate entries in the source; they are usually repeats but may differ in a detail not shown here. Equal entries are not always repeated. This is part of a sample that, as a whole, favours compounds with a hit. Of some 79,000 tested, about 15% had one in any assay. Active and inactive are the calls of the source. No stated cut-off is given here; in the data, active means growth inhibition above about 70%; inactive means the rest.
Experiments:
[1] = NCI Yeast Anticancer Drug Screen. Data for the rad50 strain (AID 155);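 further: 0% = growth of vehicle-only cultures of the same strain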; conditions: S. cerevisiae rad50 strain growth inhibition, hits give high values; at 50.0 µM unless noted
Method in brief: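 Inhibition values express reduced yeast growth in compound-treated cultures relative to vehicle-treated controls.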

[2] = NCI Yeast Anticancer Drug Screen. Data for the mec2-1 strain (AID 157); conditions: S. cerevisiae mec2-1 strain, hits give high values; at 50.0 µM unless noted
Method in brief: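 Yeast mec2-1 mutant treated with compound. Readout: growth inhibition vs vehicle controls.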

[3] = NCI Yeast Anticancer Drug Screen. Data for the sgs1 mgt1 strain (AID 161);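 further: 0% = growth of cultures given vehicle only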; conditions: S. cerevisiae sgs1 mgt1 strain, hits give high values; at 50.0 µM unless noted
Method in brief: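 Inhibition of yeast growth, normalised to vehicle-treated controls, is reported for a strain bearing genetic alterations in DNA damage repair.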

[4] = NCI Yeast Anticancer Drug Screen. Data for the cln2 rad14 strain (AID 165);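 further: 0% = growth equal to vehicle treated cultures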; conditions: S. cerevisiae cln2 rad14 strain, hits give high values; at 50.0 µM unless noted
Method in brief: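 cln2 rad14 yeast strain; compound exposure; growth inhibition read vs vehicle controls.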

[5] = NCI Yeast Anticancer Drug Screen. Data for the bub3 strain (AID 167); conditions: S. cerevisiae bub3 mutant strain, hits give high values; at 50.0 µM unless noted
Method in brief: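 Steps: expose the mutant yeast strain to compound; grow alongside vehicle-treated cultures; measure growth; express inhibition against the vehicle cultures.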

[6] = NCI Yeast Anticancer Drug Screen. Data for the mlh1 rad18 strain (AID 175); conditions: S. cerevisiae mlh1 rad18 strain growth inhibition, hits give high values; at 50.0 µM unless noted
Method in brief: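 Yeast w/ defined DNA-repair lesions; compound exposure; growth vs vehicle controls → % inhibition.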

Measured: growth inhibition

COC(C(=O)Nc1ccc(C)cc1)(c1ccccc1)c1ccccc1
inactive: [1] 7.4% | [2] 7.45% | [3] -7.55% | [4] 0.65% | [5] 12.9% | [6] 23.8%

O=C(OC(c1ccccc1)C(c1ccccc1)N1CCOCC1)c1ccc([N+](=O)[O-])cc1 (stereo not given)
inactive: [1] 54.8% | [2] 8.3% | [3] 55.4% | [4] -4.9% | [5] 17.1% | [6] 54.6%

C=CCONC(=O)c1ccc(Cl)cc1
inactive: [1] 0.5% | [2] 1.75% | [3] -4.2% | [4] -5.5% | [5] -19.2% | [6] 27.3%

CCOC(=O)C(CC/C=C\c1ccccc1)N1CCC[C@H]1C(=O)OC (stereo not given in full)
inactive: [1] -7.9% | [2] -5% | [3] -11.9% | [4] 9.55% | [5] 2.75% | [6] -13.3%

C=C1CC2CC[C@@]34C[C@@H]5O[C@@H]6C(O[C@H]7CC[C@H](CC(=O)OC8[C@@H](C)C9OC%10C[C@]%11(C[C@@H]%12O[C@@]%13(C[C@@H](C)[C@@H]%12O%11)C[C@H](C)[C@@H]%11OC%12CC(C(O)CO)OC%12C[C@@H]%11O%13)OC%10CC9O[C@H]8C[C@H]8O[C@@H](CC[C@@H]1O2)C[C@@H](C)C8=C)O[C@@H]7[C@@H]6O3)C5O4 (stereo not given in full)
active: [1] 79.8% | [2] 74.6% | [3] 76.5% | [5] 83.2% | [6] 78.5%
inactive: [4] 69.8%

O=C(c1ccc(-c2ccccc2)cc1)c1ncc(-c2ccc(-c3ccccc3)cc2)[nH]1
inactive: [1] 15.5% | [2] 10.7% | [3] 17.1% | [4] -4% | [5] 19.1% | [6] 21.3%

ClB1NB(Cl)NB(Cl)N1
inactive: [1] -9.45% | [2] -33.8% | [3] -9.95% | [4] -7% | [5] -11.9% | [6] 3.55%

O=C1OCC=C1Sc1ccccc1
inactive: [1] -1.7% | [2] -8.05% | [3] -13.4% | [4] -7.7% | [5] -2.4% | [6] -8.8%

CC1OC(O)C(O)C(O)C1O (stereo not given)
inactive: [1] -19.3% and 13.9% | [2] -11.7% and 6.25% | [3] -43.6% and 31% | [4] -65.2% and 34.1% | [5] -39.3% and 27.2% | [6] -28.6% and 25.6%

COC(=O)NC(=O)c1cn(CCCOC(=O)CCCCCCCCC(=O)OCCCn2cc(C(=O)NC(=O)OC)c(=O)[nH]c2=O)c(=O)[nH]c1=O
inactive: [1] -13.5% | [2] -3.8% | [3] -7.45% | [4] 9.9% | [5] 13.3% | [6] -12.4%

Cc1cccc(OC(=O)NC2CCCCC2)c1
inactive: [1] 3.5% | [2] -4.25% | [3] -13.2% | [4] -72.3% | [5] 6.5% | [6] -13.3%

S=c1nc2ccccn2c(=S)n1-c1ccccn1
inactive: [1] 33.6% | [2] 23.9% | [3] 27.4% | [4] 0.5% | [5] 24.5% | [6] 57.9%

NC(=O)c1c([N+](=O)[O-])ncn1C1OC(CO)C(O)C1O (stereo not given)
inactive: [1] 20.5% | [2] -7.75% | [3] -5.8% | [4] -12.2% | [5] 5.8% | [6] 14.1%

O=P(CSCCO)(c1ccccc1)c1ccccc1
inactive: [1] -23.6% | [2] -21.9% | [3] -13.4% | [4] -6.3% | [5] -11.9% | [6] -36.7%

Cc1cccc(C2=N/C(=C\c3ccc(N(C)C)cc3)C(=O)O2)c1
inactive: [1] 20.2% | [2] 6% | [3] 7.7% | [4] 18.2% | [5] 3.05% | [6] -6.1%

NCC(O)C(O)C(O)CO (stereo not given)
inactive: [1] 6.15% | [2] -6% | [3] -1.3% | [4] -20% | [5] 9.1% | [6] -8.8%

C(/C=C/c1ccccc1)=Nc1ccc(SSc2ccc(N=C/C=C/c3ccccc3)cc2)cc1
inactive: [1] 38.2% | [2] 6.25% | [3] 4.65% | [4] -13% | [5] -3.05% | [6] 27.9%

O=C(O)c1c(-c2nccc3ccccc23)[nH]c(-c2ccccc2)c1S(=O)(=O)O
inactive: [1] -23.1% | [2] 5.7% | [3] -18.9% | [4] -35.3% | [5] -24.4% | [6] 21.6%

CC(C)(CO)CNC(=O)C(C)(C)CO
inactive: [1] 7.8% | [2] 14.1% | [3] -5% | [4] 21.1% | [5] 16.8% | [6] -4.4%

S=C1NCN2CCN(CC2)CNC(=S)C(=S)NCN2CCN(CC2)CNC1=S
inactive: [1] 39.2% | [2] 40.6% | [3] 13% | [4] 55.8% | [5] 48.9% | [6] 57.6%

O=P(O)(O)c1ccc(-c2ccc(I)cc2)cc1
inactive: [1] 11.7% | [2] -15.5% | [3] 7.45% | [4] 22.2% | [5] -8.8% | [6] 13.2%

Cc1ccc([N+](=O)[O-])cc1NC(=O)/C(=N/NC(=S)NN)C1SC(=S)NC1=O (stereo not given)
inactive: [1] 19.4% | [2] -12.1% | [3] 12.2% | [4] 20.9% | [5] -19.6% | [6] -8.75%

CC1([N+](=O)[O-])COC(Cc2ccccc2)OC1 (stereo not given)
inactive: [1] -7.7% | [2] -4% | [3] -16.9% | [4] -17.3% | [5] -18% | [6] -5%

Nc1cnccc1N1CCN(c2cccc3ccccc23)CC1
active: [1] 99% | [2] 99.3% | [3] 99.2% | [4] 98.8% | [5] 98.4% | [6] 99%

COc1ccc(OC)c2[nH]c(=O)c(C)nc12
inactive: [1] 7.15% | [2] 1.85% | [3] 5.75% | [4] -4.85% | [5] 4.35% | [6] -4.3%

O=C(Cc1ccccc1)N/N=C(/c1nc2ccc([N+](=O)[O-])cc2[nH]c1=O)C(O)c1ccccc1Cl (stereo not given)
inactive: [1] 0.8% | [2] 2.6% | [3] 6.8% | [4] 2.2% | [5] 5.7% | [6] 16.1%

O=C(O)CSc1nc2ccccc2[nH]1
inactive: [1] 3.5% | [2] 1.55% | [3] -36% | [4] -13.9% | [5] -35.4% | [6] 10%

O=c1oc(-c2ccccc2CCl)nc2ccccc12
inactive: [1] 0.95% | [2] -17.1% | [3] 15.8% | [4] 15.3% | [5] -13.8% | [6] -5.9%

CCOC(=O)C(CCCCNC(=O)CC)NC(=O)CC (stereo not given)
inactive: [1] 3.5% | [2] 1.3% | [3] 3.3% | [4] 3.55% | [5] 11.2% | [6] 2.65%

Cc1c(NC(=O)CSC(=S)N(C)C)c(=O)n(-c2ccccc2)n1C
inactive: [1] -1.1% | [2] -2.45% | [3] -18.4% | [4] 6.75% | [5] -35.8% | [6] -53.4%

N#CC1(c2ccccc2)CCC1
inactive: [1] 4.85% | [2] -24.9% | [3] 7.5% | [4] 16.6% | [5] 6.4% | [6] 5.1%

Nn1c(NNC(=O)C(=O)Nc2cc(Cl)c(Cl)cc2Cl)n[nH]c1=S
inactive: [1] -6.05% | [2] -16.1% | [3] -6.45% | [4] 23.8% | [5] 19.2% | [6] 1.4%

CC(=O)Nc1cc(C(=O)Nc2cc(C(=O)Nc3cc(C(=O)Nc4cc(C(=O)Nc5cc(C(=O)NCCC(=O)NCCCN(C)C)n(C)c5)n(C)c4)n(C)c3)n(C)c2)n(C)c1
inactive: [1] 9.7% | [2] -41.5% | [3] -18.6% | [4] -4% | [5] -31.9% | [6] -37.8%

O=C(CCC1OCCO1)Nc1cc([N+](=O)[O-])ccc1OCc1ccccc1
inactive: [1] -1.9% | [2] 4.5% | [3] 6.25% | [4] -8.2% | [5] -1.35% | [6] 7.6%

NCCSS(=O)(=O)O
inactive: [1] 3.25% | [2] 4.45% | [3] -17.7% | [4] -41.5% | [5] 0.45% | [6] -24.9%
